The results in this text go back to the supplement of paper PMC10498489.

Hit rate of the full screen: of about 2,300 compounds, about 330 (14%) showed activity. Only a sample is shown. Values without a mark were called inactive.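 Rule for the calls: active = median modified Z-score above 1.96; inactive = 1.96 or below.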

The test deals with HepG2 Srxn1-GFP reporter cells (+30 nM CDDO-Me). The test can be described thus: Srxn1-GFP intensity median modified Z-score relative to plate median; higher = stronger NRF2 / oxidative stress reporter activation, active = hit call of the paper. To be noted: 10 µM; exposure time: 24h. The method, boiled down:
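HepG2 Srxn1-GFP BAC reporter cells (20,000 per well, 96-well plates) were co-exposed to an NRF2 activator at 30 nM and compound at 10 μM (≤0.1% DMSO) for 24 h in three replicate plates. After formaldehyde fixation and Hoechst staining, confocal images were analysed per cell for cytoplasmic GFP, excluding images with under 100 cells. The value is the median over replicates of the per-plate modified Z-score of GFP intensity. Scaling used 1.4826 × median absolute deviation.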
For the compound `Cn1cnc([N+](=O)[O-])c1Sc1ncnc2[nH]cnc12` [euspeclibcmpd29], the “Srxn1-GFP intensity median modified Z-score” value was 2.86 (active).

As for `O=C(O)CCCCC1SCC2NC(=O)NC21` (stereo unspecified) [euspeclibcmpd513], the “Srxn1-GFP intensity median modified Z-score” value was -0.118.

Regarding `COc1cc(OC)c2c(c1Cl)OC1(C(=O)CC(=O)CC1C)C2=O` (stereo unspecified) [euspeclibcmpd1388], the “Srxn1-GFP intensity median modified Z-score” value is -0.00204.

In the case of `CC(c1ncncc1F)[C@](O)(Cn1cncn1)c1ccc(F)cc1F` (stereo partly specified) [euspeclibcmpd477], the “Srxn1-GFP intensity median modified Z-score” value was -0.000648.

Turning to `O=c1c(CC[S+]([O-])c2ccccc2)c(O)n(-c2ccccc2)n1-c1ccccc1` (stereo unspecified) [euspeclibcmpd282], the “Srxn1-GFP intensity median modified Z-score” value is -0.197.

`CC(C=Cc1c(C)c(O)c2ccccc2c1O)=CCC[C@H](C)CCC[C@H](C)CCCC(C)C` [euspeclibcmpd621]: the “Srxn1-GFP intensity median modified Z-score” value is -0.697.

`Cc1cc(-c2ccccc2)n[nH]c1=NCCN1CCOCC1` [euspeclibcmpd383]: the “Srxn1-GFP intensity median modified Z-score” value is 1.08.

For `CC(C)=CC1C(CO)C1(C)C` (stereo unspecified) [euspeclibcmpd1789], the “Srxn1-GFP intensity median modified Z-score” value was 2.3 (active).

Take `COc1ccc2oc(-c3ccccc3)c(OC)c(=O)c2c1` [euspeclibcmpd1782]: the “Srxn1-GFP intensity median modified Z-score” value is 1.28.

Consider `NC(O)=NO` [euspeclibcmpd156], for which the “Srxn1-GFP intensity median modified Z-score” value is 0.197.

In the case of `Nc1ccc(S(=O)(=O)Nc2ccc([N+](=O)[O-])cc2)cc1`, the “Srxn1-GFP intensity median modified Z-score” value is 1.07.

Turning to `CO[C@H]1CC(O[C@@H]2/C(C)=C/C[C@@H]3C[C@@H](C[C@]4(CC[C@H](C)[C@@H](C5CCCCC5)O4)O3)OC(=O)C3=CC(C)C(=NO)C4OC/C(=C\C=C\[C@@H]2C)[C@@]34O)O[C@@H](C)C1O` (stereo partly specified) [euspeclibcmpd601], the “Srxn1-GFP intensity median modified Z-score” value was 8.72 (active).

`CCCc1nc(=N)c(C[n+]2ccccc2C)c[nH]1` [euspeclibcmpd493]: the “Srxn1-GFP intensity median modified Z-score” value is -0.6.

In the case of `O=C(O)c1cc(=O)[nH]c(=O)[nH]1` [euspeclibcmpd1192], the “Srxn1-GFP intensity median modified Z-score” value is -0.551.

Turning to `CC(=O)O[C@H]1C[C@@H](OC(C)=O)C(C)(C)C2C[C@@H](O)[C@]3(C)C(CC[C@@]4(C)[C@H](c5ccoc5)OC(=O)C5O[C@]543)[C@]21C` (stereo partly specified) [euspeclibcmpd1544], the “Srxn1-GFP intensity median modified Z-score” value was 0.39.

For the compound `C[N+]1(C)C2CC[C@H]1C[C@@H](OC(=O)C(O)c1ccccc1)C2` (stereo partly drawn) [euspeclibcmpd149], the “Srxn1-GFP intensity median modified Z-score” value was 0.332.

As for `C#CCCCCCCCCCCCc1ccco1` [euspeclibcmpd2261], the “Srxn1-GFP intensity median modified Z-score” value is -0.224.

In the case of `Cc1ccc(C(=O)c2ccc(CC(=O)O)n2C)cc1` [euspeclibcmpd2405], the “Srxn1-GFP intensity median modified Z-score” value was 0.508.

In the case of `CCC(C(=O)O)c1ccccc1` (stereo unspecified) [euspeclibcmpd2274], the “Srxn1-GFP intensity median modified Z-score” value is -0.651.

`CC(=O)NC(CC(=O)NC(CCC(=O)O)C(=O)O)C(=O)O` (stereo unspecified) [euspeclibcmpd1295]: the “Srxn1-GFP intensity median modified Z-score” value is -0.164.

As to `CC(C)(C)NC[C@@H](O)COc1nsnc1N1CCOCC1` [euspeclibcmpd295], the “Srxn1-GFP intensity median modified Z-score” value is -0.119.

Regarding `OCCN1C[C@@H](O)[C@@H](O)C(O)C1CO` (stereo partly specified) [euspeclibcmpd679], the “Srxn1-GFP intensity median modified Z-score” value is 0.73.

Turning to `O=C(O)CS` [euspeclibcmpd2222], the “Srxn1-GFP intensity median modified Z-score” value was -0.181.

For the compound `Cc1ccc(NC(=O)c2ccc(CN3CCN(C)CC3)cc2)cc1N=c1nc(-c2cccnc2)cc[nH]1` [euspeclibcmpd1311], the “Srxn1-GFP intensity median modified Z-score” value was 4.53 (active).

For the compound `CC(=O)OCC(=O)C1CCC2C3CC=C4C[C@@H](O)CC[C@]4(C)C3CC[C@]12C` (stereo partly specified) [euspeclibcmpd1443], the “Srxn1-GFP intensity median modified Z-score” value was 0.217.

Turning to `Cc1ccc(C)c(N2C(=O)c3ccc(C(=O)OCC(=O)N4CCc5ccccc54)cc3C2=O)c1`, the “Srxn1-GFP intensity median modified Z-score” value was 1.06.

With `CC1C2C(CC3C4CC[C@H]5C[C@@H](O)CC[C@]5(C)C4CC(=O)[C@@]32C)O[C@]12CC[C@@H](C)CO2` (stereo partly specified) [euspeclibcmpd1427], the “Srxn1-GFP intensity median modified Z-score” value is -0.425.

On to `CN[C@@H]1C(O)[C@@H](O[C@@H]2[C@@H](O)[C@H](O[C@H]3OC(CN)=CC[C@H]3N)[C@@H](N)C[C@H]2N)OC[C@]1(C)O` (stereo partly specified) [euspeclibcmpd452], for which the “Srxn1-GFP intensity median modified Z-score” value is -0.626.

On to `Oc1ccc(OCc2ccccc2)cc1` [euspeclibcmpd515], for which the “Srxn1-GFP intensity median modified Z-score” value was 1.16.

Turning to `COc1ccc([C@H]2Oc3cc(OC)cc(OC)c3C[C@H]2O)cc1` [euspeclibcmpd1383], the “Srxn1-GFP intensity median modified Z-score” value is 0.

Turning to `CC1C(=O)CCC2[C@]3(C)CC[C@@]4(C)C5CC(C)(C)CC[C@]5(C)CC[C@]4(C)C3CC[C@]12C` (stereo partly specified) [euspeclibcmpd1606], the “Srxn1-GFP intensity median modified Z-score” value was -0.261.

In the case of `COc1ccc(C(=O)NCc2ccc(OCCN(C)C)cc2)cc1OC` [euspeclibcmpd1095], the “Srxn1-GFP intensity median modified Z-score” value was 0.331.

Turning to `COc1ccc(-c2oc3cc(OC)c(OC)c(OC)c3c(=O)c2OC)cc1` [euspeclibcmpd1578], the “Srxn1-GFP intensity median modified Z-score” value is 0.25.

With `CC(C)=CCCC1(C)C=Cc2c(O)c3c(c(CC=C(C)C)c2O1)OC12C(=CC4CC1C(C)(C)OC2(C=CC(C)C(=O)O)C4=O)C3=O` (stereo unspecified) [euspeclibcmpd1425], the “Srxn1-GFP intensity median modified Z-score” value is 127 (active).

With `COc1cc(C)c2c(=O)c(-c3ccccc3)coc2c1` [euspeclibcmpd1711], the “Srxn1-GFP intensity median modified Z-score” value was 0.917.

Take `CC(C)(Oc1ccc(Cl)cc1)C(=O)O` [euspeclibcmpd1029]: the “Srxn1-GFP intensity median modified Z-score” value was -0.706.

In the case of `CC(C)=C1CNC(C(=O)O)C1CC(=O)O` (stereo unspecified) [euspeclibcmpd2009], the “Srxn1-GFP intensity median modified Z-score” value was 0.265.

Take `COc1ccc2c(c1)OC[C@@H](Cc1ccc(OC)c(OC)c1)[C@@H]2O` [euspeclibcmpd2183]: the “Srxn1-GFP intensity median modified Z-score” value was 1.04.

Regarding `COc1cc(O)c(C(=O)C=Cc2ccc(O)c(OC)c2)c(OC)c1` [euspeclibcmpd2193], the “Srxn1-GFP intensity median modified Z-score” value is -0.497.

`CC(CS)C(=O)N1CCCC1C(=O)O` (stereo unspecified) [euspeclibcmpd337]: the “Srxn1-GFP intensity median modified Z-score” value was -0.273.

Regarding `CC1OC(n2cc(F)c(=O)[nH]c2=O)C(O)C1O` (stereo unspecified) [euspeclibcmpd1997], the “Srxn1-GFP intensity median modified Z-score” value is -0.334.

`C=C1c2cccc(O)c2C(=O)C2C(=O)[C@]3(O)C(=O)C(C(N)=O)C(=O)C(N(C)C)[C@@H]3[C@@H](O)[C@H]12` (stereo partly specified) [euspeclibcmpd374]: the “Srxn1-GFP intensity median modified Z-score” value was 0.0721.

In the case of `CCS(=O)(=O)N1CCCC(C(=O)NCCCN(C)OC)C1` (stereo unspecified), the “Srxn1-GFP intensity median modified Z-score” value is 0.974.

Turning to `O=C(CCc1ccccc1)NCCO`, the “Srxn1-GFP intensity median modified Z-score” value is 1.29.

In the case of `N#Cc1ccc(C(=O)NCCCCN2CCOCC2)cc1`, the “Srxn1-GFP intensity median modified Z-score” value is 0.374.

With `CC1=CC(=O)C2C(C)(C)CCC[C@]2(C)[C@@]1(O)CCc1ccoc1` (stereo partly specified) [euspeclibcmpd1719], the “Srxn1-GFP intensity median modified Z-score” value was 17.2 (active).

Turning to `NC(=O)C(c1ccccc1)(c1ccccc1)C1CCN(CCc2ccc3c(c2)CCO3)C1` (stereo unspecified) [euspeclibcmpd914], the “Srxn1-GFP intensity median modified Z-score” value was -0.0168.

As for `CN=C(C[N+](=O)[O-])NCCSCc1ccc(CN(C)C)o1` [euspeclibcmpd2160], the “Srxn1-GFP intensity median modified Z-score” value was -0.118.

Take `CC(=O)OCC(=O)[C@@]1(O)CCC2C3CC=C4CC(=O)CC[C@]4(C)C3[C@@H](O)C[C@@]21C` (stereo partly specified) [euspeclibcmpd151]: the “Srxn1-GFP intensity median modified Z-score” value was -0.58.

In the case of `CC(C)C(C)/C=C/C(C)C1CCC2C3=CC=C4CC(O)CCC4(C)C3CCC21C` (stereo not drawn) [euspeclibcmpd1597], the “Srxn1-GFP intensity median modified Z-score” value is 5.02 (active).

For the compound `O=S(=O)(O)c1cc(I)c(O)c2ncccc12` [euspeclibcmpd2311], the “Srxn1-GFP intensity median modified Z-score” value was -0.435.

For the compound `O=C(O)CCCCC1CCSS1` (stereo unspecified) [euspeclibcmpd1157], the “Srxn1-GFP intensity median modified Z-score” value is 0.0225.

Turning to `NC(=O)C1CCCN(Cc2cccc(CNc3ncc(F)cn3)c2)C1` (stereo unspecified), the “Srxn1-GFP intensity median modified Z-score” value is 1.1.

Consider `N=c1c2ccccc2[nH]c2ccccc12` [euspeclibcmpd350], for which the “Srxn1-GFP intensity median modified Z-score” value was 15 (active).

`CC(=O)OC1=C2C(C)C(O)CC(O)(C(OC(=O)c3ccccc3)C3C4(OC(C)=O)COC4CC(O)C3(C)C1=O)C2(C)C` (stereo unspecified) [euspeclibcmpd1937]: the “Srxn1-GFP intensity median modified Z-score” value was 0.285.

`O=C(O)c1ccc[nH]c1=Nc1cccc(C(F)(F)F)c1` [euspeclibcmpd1074]: the “Srxn1-GFP intensity median modified Z-score” value is -0.299.

Take `Clc1ccc(Cn2c(CN3CCCC3)nc3ccccc32)cc1` [euspeclibcmpd1234]: the “Srxn1-GFP intensity median modified Z-score” value is -0.0615.

Turning to `CC(C)(C)NCC(O)COc1cccc2c1CCCC2=O` (stereo unspecified) [euspeclibcmpd764], the “Srxn1-GFP intensity median modified Z-score” value is -0.976.

`CC(C)=CCCC1(C)C=Cc2c(O)c3c(c(CC=C(C)C)c2O1)OC12C(=CCCC1C(C)(C)O[C@@]2(C=CC(C)C(=O)O)C(=O)O)C3=O` (stereo partly specified) [euspeclibcmpd1701]: the “Srxn1-GFP intensity median modified Z-score” value is 6.67 (active).

For `CCN[C@@H]1C[C@H](N)[C@@H](O[C@H]2OC(CN)=CC[C@H]2N)[C@H](O)[C@H]1OC1OC[C@](C)(O)[C@H](NC)[C@H]1O` (stereo partly specified) [euspeclibcmpd845], the “Srxn1-GFP intensity median modified Z-score” value was -0.391.

In the case of `CCOC(=O)OC(C)OC1=C(C(=O)N=c2cccc[nH]2)N(C)S(=O)(=O)c2ccccc21` (stereo unspecified) [euspeclibcmpd1195], the “Srxn1-GFP intensity median modified Z-score” value is 0.103.

As for `Cc1ccccc1-n1cnnc1SCC(=O)c1ccc2c(c1)OCCO2`, the “Srxn1-GFP intensity median modified Z-score” value is 1.22.

In the case of `COc1cc(C(=O)N2CCOCC2)cc(OC)c1OC` [euspeclibcmpd666], the “Srxn1-GFP intensity median modified Z-score” value was 0.129.

In the case of `OCCc1ccccc1` [euspeclibcmpd771], the “Srxn1-GFP intensity median modified Z-score” value was -0.962.

Turning to `CSc1nc2cc(Cl)c(Oc3cccc(Cl)c3Cl)cc2[nH]1` [euspeclibcmpd1225], the “Srxn1-GFP intensity median modified Z-score” value was 4.92 (active).

With `CCCN1C(=O)/C(=C/c2ccc(-n3ccnc3)cc2)SC1=S`, the “Srxn1-GFP intensity median modified Z-score” value is 9.18 (active).

In the case of `COc1ccc(CC(N)C(=O)N[C@@H]2[C@@H](CO)OC(n3cnc4c(N(C)C)ncnc43)[C@@H]2O)cc1` (stereo partly specified) [euspeclibcmpd2118], the “Srxn1-GFP intensity median modified Z-score” value is 2.51 (active).

For the compound `CC(=O)c1ccc(S(=O)(=O)CC(=O)NC2CCCC2)cc1`, the “Srxn1-GFP intensity median modified Z-score” value was 1.37.

Turning to `Cn1c(=O)c2nc(Br)[nH]c2n(C)c1=O` [euspeclibcmpd2124], the “Srxn1-GFP intensity median modified Z-score” value is -0.455.

On to `CCN(CC)CCCC(C)N=c1c2ccc(Cl)cc2[nH]c2ccc(OC)cc12` (stereo unspecified) [euspeclibcmpd261], for which the “Srxn1-GFP intensity median modified Z-score” value was 19.2 (active).

On to `COC=C1CS[C@@H]2C(=NC(=O)C(NOC)c3csc(=N)[nH]3)C(=O)N2C1C(=O)OC(C)OC(=O)OC(C)C` (stereo partly specified) [euspeclibcmpd832], for which the “Srxn1-GFP intensity median modified Z-score” value is -0.299.
